# Measured values reported in publication PMC7862700, “An all-to-all approach to the identification of sequence-specific readers for epigenetic DNA modifications on cytosine”.
# What was measured:
# Experiment in all cases: DAPPL (digital affinity profiling via proximity ligation, sequencing); 10 mM Tris-HCl pH 7.5, 50 mM NaCl, 1 mM DTT, 4% glycerol, room temperature, 30 min; GST-TFs on glutathione beads, 16-mer random dsDNA library, 0.1% formaldehyde crosslink after washing; high values mean tight binding
# FEV = target: T1, FEV (Homo sapiens, UniProt Q99581 1-238); details: protein: recombinant; tags: N-terminal GST; dsDNA, one strand shown
# T1 sequence: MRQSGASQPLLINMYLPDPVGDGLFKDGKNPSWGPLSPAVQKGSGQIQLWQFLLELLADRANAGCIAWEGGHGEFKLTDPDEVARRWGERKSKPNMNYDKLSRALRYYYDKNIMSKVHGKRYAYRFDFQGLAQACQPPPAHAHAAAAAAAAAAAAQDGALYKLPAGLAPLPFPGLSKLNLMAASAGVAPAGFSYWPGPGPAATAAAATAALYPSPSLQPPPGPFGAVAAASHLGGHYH
# Outline: (§1)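 Human transcription factors were made in yeast as GST fusions, captured on glutathione beads and barcoded with DNA. With a tag-only sample included, the pool was incubated with 200 nmole of a random double-stranded 16-mer DNA library in Tris/NaCl/DTT/glycerol buffer at room temperature for 30 min, then crosslinked with 0.1% formaldehyde after washing, ligated by proximity, amplified and sequenced. For binding signal, each hexamer's read frequency for a factor is divided by its frequency for the tag-only sample.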
# ETV5 = ETV5 (Homo sapiens, UniProt P41161 1-510); details: protein: recombinant; tags: N-terminal GST; dsDNA, one strand shown
# ETV5, sequence (P41161 whole entry): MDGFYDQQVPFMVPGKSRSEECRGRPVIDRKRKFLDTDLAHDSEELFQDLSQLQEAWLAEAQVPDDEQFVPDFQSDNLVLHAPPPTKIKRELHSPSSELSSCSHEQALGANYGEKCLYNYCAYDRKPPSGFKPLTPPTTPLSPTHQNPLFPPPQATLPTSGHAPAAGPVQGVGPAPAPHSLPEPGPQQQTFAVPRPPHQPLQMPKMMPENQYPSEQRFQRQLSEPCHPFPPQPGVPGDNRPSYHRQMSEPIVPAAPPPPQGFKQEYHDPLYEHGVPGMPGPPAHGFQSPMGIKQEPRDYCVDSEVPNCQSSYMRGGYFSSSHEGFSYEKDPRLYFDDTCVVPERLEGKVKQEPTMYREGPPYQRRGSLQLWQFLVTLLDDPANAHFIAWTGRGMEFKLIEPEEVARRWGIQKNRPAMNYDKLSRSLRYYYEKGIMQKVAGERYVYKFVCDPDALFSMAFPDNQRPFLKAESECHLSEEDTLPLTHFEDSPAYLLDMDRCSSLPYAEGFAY
# Outline: as §1
# HSF1 = HSF1 (Homo sapiens, UniProt Q00613 1-529); details: protein: recombinant; tags: N-terminal GST; chain copies: 3; dsDNA, one strand shown
# HSF1, sequence (Q00613 whole entry): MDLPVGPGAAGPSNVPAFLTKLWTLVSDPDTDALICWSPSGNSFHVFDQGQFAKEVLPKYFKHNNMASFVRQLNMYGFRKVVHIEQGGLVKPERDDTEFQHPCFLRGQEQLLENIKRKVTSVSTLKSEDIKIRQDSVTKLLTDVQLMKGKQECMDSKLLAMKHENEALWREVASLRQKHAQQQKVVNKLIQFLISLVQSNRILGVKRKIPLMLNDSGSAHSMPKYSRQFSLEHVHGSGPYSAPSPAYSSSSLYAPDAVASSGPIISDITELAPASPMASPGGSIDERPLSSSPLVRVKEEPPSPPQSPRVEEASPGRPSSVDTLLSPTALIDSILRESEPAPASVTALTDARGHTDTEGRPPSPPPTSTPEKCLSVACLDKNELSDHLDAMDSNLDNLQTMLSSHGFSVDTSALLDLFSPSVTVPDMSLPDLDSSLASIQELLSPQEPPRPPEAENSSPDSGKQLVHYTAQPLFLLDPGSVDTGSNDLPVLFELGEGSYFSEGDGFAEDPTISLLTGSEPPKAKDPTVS
# Outline: as §1
# SPIC = target: T2, SPIC (Homo sapiens, UniProt Q8N5J4 1-248); details: protein: recombinant; tags: N-terminal GST; dsDNA, one strand shown
# T2 sequence: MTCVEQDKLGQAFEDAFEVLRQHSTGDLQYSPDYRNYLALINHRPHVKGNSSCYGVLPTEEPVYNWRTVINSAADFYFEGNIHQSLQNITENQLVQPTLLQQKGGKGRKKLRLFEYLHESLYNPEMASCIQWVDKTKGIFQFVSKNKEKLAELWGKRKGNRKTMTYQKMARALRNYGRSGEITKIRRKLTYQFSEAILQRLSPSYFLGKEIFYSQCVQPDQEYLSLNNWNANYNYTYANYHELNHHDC
# Outline: as §1
# ELF4 = ELF4 (Homo sapiens, UniProt Q99607 1-663); details: protein: recombinant; tags: N-terminal GST; dsDNA, one strand shown
# ELF4, sequence (Q99607 whole entry): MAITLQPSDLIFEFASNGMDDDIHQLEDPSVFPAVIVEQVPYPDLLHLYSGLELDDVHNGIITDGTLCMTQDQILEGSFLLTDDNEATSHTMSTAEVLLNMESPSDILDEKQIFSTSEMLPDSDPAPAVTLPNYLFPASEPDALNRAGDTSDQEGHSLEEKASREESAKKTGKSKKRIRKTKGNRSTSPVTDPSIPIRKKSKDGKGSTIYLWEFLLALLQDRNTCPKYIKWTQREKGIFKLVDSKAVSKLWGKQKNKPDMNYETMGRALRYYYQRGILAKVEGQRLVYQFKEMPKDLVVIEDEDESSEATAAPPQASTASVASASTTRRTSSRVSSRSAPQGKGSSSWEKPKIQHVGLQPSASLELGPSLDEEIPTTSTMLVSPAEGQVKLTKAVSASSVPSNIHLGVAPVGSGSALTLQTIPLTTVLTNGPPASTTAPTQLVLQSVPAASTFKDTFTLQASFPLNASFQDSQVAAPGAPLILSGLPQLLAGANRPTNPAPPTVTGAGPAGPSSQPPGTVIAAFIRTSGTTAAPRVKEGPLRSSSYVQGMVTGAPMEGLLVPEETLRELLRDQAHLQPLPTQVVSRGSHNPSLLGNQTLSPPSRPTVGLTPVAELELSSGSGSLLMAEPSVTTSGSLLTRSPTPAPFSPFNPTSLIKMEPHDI
# Outline: as §1
# ELK4 = target: T3, ELK4 (Homo sapiens, UniProt P28324-2 1-405); details: protein: recombinant; tags: N-terminal GST; dsDNA, one strand shown
# T3 sequence: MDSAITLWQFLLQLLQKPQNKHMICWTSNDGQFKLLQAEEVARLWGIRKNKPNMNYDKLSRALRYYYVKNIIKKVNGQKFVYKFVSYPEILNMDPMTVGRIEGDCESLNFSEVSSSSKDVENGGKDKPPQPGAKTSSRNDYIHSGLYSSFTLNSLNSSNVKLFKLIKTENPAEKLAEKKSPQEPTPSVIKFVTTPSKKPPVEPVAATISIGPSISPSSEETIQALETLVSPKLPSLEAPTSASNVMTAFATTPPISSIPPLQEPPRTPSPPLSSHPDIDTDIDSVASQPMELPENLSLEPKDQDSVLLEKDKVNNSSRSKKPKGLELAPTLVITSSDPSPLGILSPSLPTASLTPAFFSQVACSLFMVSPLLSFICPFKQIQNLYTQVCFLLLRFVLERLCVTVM
# Outline: as §1
# ETV2 = target: T4, ETV2 (Homo sapiens, UniProt O00321 1-342); details: protein: recombinant; tags: N-terminal GST; dsDNA, one strand shown
# T4 sequence: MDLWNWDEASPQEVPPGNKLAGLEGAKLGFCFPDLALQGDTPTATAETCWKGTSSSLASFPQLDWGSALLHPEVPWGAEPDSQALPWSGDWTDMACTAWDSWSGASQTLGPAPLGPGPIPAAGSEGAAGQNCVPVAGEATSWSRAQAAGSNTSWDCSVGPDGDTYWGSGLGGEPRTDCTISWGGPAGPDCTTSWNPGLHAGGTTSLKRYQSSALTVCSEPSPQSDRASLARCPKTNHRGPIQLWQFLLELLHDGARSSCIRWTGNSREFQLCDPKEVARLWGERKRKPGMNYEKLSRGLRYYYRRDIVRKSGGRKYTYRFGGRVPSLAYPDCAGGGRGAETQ
# Outline: as §1
# ELF3 = target: T5, ELF3 (Homo sapiens, UniProt P78545 1-371); details: protein: recombinant; tags: N-terminal GST; dsDNA, one strand shown
# T5 sequence: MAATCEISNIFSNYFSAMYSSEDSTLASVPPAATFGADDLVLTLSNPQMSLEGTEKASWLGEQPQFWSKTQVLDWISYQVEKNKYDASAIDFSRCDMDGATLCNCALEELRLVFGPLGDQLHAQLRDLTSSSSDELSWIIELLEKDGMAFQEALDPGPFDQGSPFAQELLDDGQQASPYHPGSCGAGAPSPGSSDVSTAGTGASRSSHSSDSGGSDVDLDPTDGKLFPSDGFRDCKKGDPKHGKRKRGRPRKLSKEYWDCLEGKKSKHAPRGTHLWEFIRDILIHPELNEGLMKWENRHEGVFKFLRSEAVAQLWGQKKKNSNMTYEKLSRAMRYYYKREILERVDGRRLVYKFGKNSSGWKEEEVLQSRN
# Outline: as §1
# CRX = CRX (Homo sapiens, UniProt O43186 1-299); details: protein: recombinant; tags: N-terminal GST; dsDNA, one strand shown
# CRX, sequence (O43186 whole entry): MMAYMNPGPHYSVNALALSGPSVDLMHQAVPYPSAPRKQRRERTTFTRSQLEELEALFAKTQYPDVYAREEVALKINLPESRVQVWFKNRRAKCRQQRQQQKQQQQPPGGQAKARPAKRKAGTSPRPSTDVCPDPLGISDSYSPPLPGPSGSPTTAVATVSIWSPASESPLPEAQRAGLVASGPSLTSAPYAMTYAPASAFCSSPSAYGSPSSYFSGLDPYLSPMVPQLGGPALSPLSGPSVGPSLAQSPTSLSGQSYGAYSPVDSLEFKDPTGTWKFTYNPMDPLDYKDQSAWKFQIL
# Outline: as §1
# ETV1 = ETV1 (Homo sapiens, UniProt P50549 1-477); details: protein: recombinant; tags: N-terminal GST; dsDNA, one strand shown
# ETV1, sequence (P50549 whole entry): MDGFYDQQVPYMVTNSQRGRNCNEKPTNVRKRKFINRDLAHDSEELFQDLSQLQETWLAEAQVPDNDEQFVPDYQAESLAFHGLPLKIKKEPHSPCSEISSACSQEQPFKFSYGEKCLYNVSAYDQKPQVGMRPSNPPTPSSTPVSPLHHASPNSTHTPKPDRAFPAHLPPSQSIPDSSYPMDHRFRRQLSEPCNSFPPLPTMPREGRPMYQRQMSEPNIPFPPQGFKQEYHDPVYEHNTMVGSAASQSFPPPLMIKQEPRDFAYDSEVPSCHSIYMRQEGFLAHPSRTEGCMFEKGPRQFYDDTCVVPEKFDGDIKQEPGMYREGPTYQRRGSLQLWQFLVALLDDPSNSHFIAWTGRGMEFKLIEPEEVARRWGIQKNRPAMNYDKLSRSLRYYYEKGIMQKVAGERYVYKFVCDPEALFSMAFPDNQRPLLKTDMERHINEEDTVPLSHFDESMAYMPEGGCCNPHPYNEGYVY
# Outline: as §1
# ERF = target: T6, ERF (Homo sapiens, UniProt P50548 1-548); details: protein: recombinant; tags: N-terminal GST; dsDNA, one strand shown
# T6 sequence: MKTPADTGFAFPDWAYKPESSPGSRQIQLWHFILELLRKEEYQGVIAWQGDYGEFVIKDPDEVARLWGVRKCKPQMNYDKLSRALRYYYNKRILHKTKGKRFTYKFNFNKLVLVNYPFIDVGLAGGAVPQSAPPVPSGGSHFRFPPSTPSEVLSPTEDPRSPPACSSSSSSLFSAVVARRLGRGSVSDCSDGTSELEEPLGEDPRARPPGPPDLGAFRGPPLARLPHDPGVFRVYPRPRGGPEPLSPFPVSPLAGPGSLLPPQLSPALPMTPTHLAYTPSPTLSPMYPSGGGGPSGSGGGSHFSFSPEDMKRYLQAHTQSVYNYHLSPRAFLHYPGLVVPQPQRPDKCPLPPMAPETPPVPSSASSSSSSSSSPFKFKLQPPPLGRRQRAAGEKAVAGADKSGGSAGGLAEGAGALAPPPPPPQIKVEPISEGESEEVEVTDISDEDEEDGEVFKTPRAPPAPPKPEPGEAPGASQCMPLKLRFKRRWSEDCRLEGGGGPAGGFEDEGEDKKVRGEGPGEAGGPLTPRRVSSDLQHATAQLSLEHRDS
# Outline: as §1
# ETV3L = target: T7, ETV3L (Homo sapiens, UniProt Q6ZN32 1-361); details: protein: recombinant; tags: N-terminal GST; dsDNA, one strand shown
# T7 sequence: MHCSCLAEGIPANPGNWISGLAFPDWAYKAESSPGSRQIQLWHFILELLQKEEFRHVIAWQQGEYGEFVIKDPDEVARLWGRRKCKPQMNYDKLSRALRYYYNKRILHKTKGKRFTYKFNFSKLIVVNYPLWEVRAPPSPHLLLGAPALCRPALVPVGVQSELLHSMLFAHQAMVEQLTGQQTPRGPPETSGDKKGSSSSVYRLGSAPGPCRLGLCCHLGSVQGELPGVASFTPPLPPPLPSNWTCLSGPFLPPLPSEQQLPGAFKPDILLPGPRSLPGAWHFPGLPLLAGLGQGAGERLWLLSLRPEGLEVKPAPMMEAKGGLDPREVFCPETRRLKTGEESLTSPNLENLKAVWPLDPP
# Outline: as §1
# ETS2 = target: T8, ETS2 (Homo sapiens, UniProt P15036 1-469); details: protein: recombinant; tags: N-terminal GST; dsDNA, one strand shown
# T8 sequence: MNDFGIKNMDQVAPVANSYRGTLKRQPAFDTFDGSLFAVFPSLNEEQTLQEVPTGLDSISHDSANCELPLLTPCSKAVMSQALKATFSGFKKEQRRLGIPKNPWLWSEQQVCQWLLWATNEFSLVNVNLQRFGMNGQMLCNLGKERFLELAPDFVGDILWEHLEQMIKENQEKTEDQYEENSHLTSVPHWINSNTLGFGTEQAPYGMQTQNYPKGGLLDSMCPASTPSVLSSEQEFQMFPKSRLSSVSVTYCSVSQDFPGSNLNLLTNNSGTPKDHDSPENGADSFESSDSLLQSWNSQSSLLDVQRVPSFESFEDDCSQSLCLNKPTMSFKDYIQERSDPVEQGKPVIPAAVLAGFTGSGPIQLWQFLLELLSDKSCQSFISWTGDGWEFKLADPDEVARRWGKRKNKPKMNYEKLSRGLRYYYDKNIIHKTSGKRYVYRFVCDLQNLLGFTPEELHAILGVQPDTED
# Outline: as §1
# SPDEF = target: T9, SPDEF (Homo sapiens, UniProt O95238 1-335); details: protein: recombinant; tags: N-terminal GST; dsDNA, one strand shown
# T9 sequence: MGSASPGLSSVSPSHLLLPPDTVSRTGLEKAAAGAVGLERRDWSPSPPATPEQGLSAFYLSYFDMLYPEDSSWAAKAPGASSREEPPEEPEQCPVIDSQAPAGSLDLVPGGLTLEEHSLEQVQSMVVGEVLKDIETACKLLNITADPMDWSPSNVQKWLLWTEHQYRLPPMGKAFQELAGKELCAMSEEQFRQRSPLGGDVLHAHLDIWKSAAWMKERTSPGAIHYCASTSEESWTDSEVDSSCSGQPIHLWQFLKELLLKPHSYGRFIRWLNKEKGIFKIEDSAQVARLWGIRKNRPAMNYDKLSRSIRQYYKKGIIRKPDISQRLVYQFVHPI
# Outline: as §1
# ETV7 = target: T10, ETV7 (Homo sapiens, UniProt Q9Y603 1-341); details: protein: recombinant; tags: N-terminal GST; dsDNA, one strand shown
# T10 sequence: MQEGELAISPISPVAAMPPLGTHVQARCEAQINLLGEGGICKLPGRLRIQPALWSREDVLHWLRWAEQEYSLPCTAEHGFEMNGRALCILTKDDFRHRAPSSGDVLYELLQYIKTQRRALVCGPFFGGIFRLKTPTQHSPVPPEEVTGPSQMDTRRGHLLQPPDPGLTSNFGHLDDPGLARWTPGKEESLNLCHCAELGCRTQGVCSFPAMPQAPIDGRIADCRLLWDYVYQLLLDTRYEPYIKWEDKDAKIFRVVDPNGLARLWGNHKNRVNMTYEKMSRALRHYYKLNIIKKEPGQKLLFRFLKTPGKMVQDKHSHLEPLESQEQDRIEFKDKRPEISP
# Outline: as §1
# ELF5 = target: T11, ELF5 (Homo sapiens, UniProt Q9UKW6-2 1-255); details: protein: recombinant; tags: N-terminal GST; dsDNA, one strand shown
# T11 sequence: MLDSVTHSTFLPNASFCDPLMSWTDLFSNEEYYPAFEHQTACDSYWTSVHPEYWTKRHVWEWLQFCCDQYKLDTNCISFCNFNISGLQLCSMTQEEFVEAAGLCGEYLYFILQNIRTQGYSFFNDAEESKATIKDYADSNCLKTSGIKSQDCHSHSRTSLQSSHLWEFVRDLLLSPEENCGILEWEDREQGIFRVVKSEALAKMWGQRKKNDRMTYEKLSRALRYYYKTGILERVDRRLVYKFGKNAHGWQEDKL
# Outline: as §1
# ETV3 = target: T12, ETV3 (Homo sapiens, UniProt P41162-2 1-143); details: protein: recombinant; tags: N-terminal GST; dsDNA, one strand shown
# T12 sequence: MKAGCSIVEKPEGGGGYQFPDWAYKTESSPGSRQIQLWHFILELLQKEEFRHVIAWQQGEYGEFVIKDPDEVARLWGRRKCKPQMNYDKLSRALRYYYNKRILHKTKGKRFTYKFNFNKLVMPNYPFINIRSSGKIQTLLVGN
# Outline: as §1
# ETV6 = ETV6 (Homo sapiens, UniProt P41212 1-452); details: protein: recombinant; tags: N-terminal GST; dsDNA, one strand shown
# ETV6, sequence (P41212 whole entry): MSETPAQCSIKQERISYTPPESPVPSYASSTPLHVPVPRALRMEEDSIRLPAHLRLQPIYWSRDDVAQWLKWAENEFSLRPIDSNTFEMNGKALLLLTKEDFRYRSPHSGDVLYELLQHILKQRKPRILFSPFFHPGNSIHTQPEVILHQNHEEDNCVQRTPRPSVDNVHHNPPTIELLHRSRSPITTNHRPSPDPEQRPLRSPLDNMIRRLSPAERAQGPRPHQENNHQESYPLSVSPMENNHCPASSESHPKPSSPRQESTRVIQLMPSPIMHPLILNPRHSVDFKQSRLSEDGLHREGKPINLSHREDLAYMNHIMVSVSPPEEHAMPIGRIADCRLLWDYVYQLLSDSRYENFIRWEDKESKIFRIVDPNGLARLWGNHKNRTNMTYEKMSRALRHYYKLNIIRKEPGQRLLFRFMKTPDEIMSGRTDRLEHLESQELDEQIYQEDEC
# Outline: as §1
sequence,measurement,setting,value
TAGTTT,binding signal,FEV,"1.09 fold enrichment (6-mer frequency, TF over GST control)"
same,binding signal,ETV5,"1.18 fold enrichment (6-mer frequency, TF over GST control)"
same,binding signal,HSF1,"1.27 fold enrichment (6-mer frequency, TF over GST control)"
same,binding signal,SPIC,"1.21 fold enrichment (6-mer frequency, TF over GST control)"
same,binding signal,ELF4,"1.21 fold enrichment (6-mer frequency, TF over GST control)"
same,binding signal,ELK4,"1.4 fold enrichment (6-mer frequency, TF over GST control)"
same,binding signal,ETV2,"1.17 fold enrichment (6-mer frequency, TF over GST control)"
same,binding signal,ELF3,"1.34 fold enrichment (6-mer frequency, TF over GST control)"
same,binding signal,CRX,"1.3 fold enrichment (6-mer frequency, TF over GST control)"
same,binding signal,ETV1,"1.24 fold enrichment (6-mer frequency, TF over GST control)"
same,binding signal,ERF,"1.36 fold enrichment (6-mer frequency, TF over GST control)"
same,binding signal,ETV3L,"1.31 fold enrichment (6-mer frequency, TF over GST control)"
same,binding signal,ETS2,"1.19 fold enrichment (6-mer frequency, TF over GST control)"
same,binding signal,SPDEF,"1.16 fold enrichment (6-mer frequency, TF over GST control)"
same,binding signal,ETV7,"1.19 fold enrichment (6-mer frequency, TF over GST control)"
same,binding signal,ELF5,"1.18 fold enrichment (6-mer frequency, TF over GST control)"
same,binding signal,ETV3,"1.32 fold enrichment (6-mer frequency, TF over GST control)"
same,binding signal,ETV6,"1.23 fold enrichment (6-mer frequency, TF over GST control)"
